The chains are these.
B1: PhoQ; a variant is named by its letters at X, in order, P23837 (parent)
chain: MKKLLRLFFPLSLRVRFLLATAAVVLVLSLAYGMVALIGYSVSFDKTTFRLLRGESNLFYTLAKWENNKLHVELPENIDKQSPTMTLIYDENGQLLWAQRDVPWLMKMIQPDWLKSNGFHEIEADVNDTSLLLSGDHSIQQQLQEVREDDDDAEMTHSVAVNVYPATSRMPKLTIVVVDTIPVELKSSYMVWSWFIYVLSANLLLVIPLLWVAAWWSLRPIEALAKEVRELEEHNRELLNPATTRELTSLVRNLNRLLKSERERYDKYRTTLTDLTHSLKTPLXXLQXXLRSLRSEKMSVSDAEPVMLEQISRISQQIGYYLHRASMRGGTLLSRELHPVAPLLDNLTSALNKVYQRKGVNISLDISPEISFVGEQNDFVEVMGNVLDNACKYCLEFVEISARQTDEHLYIVVEDDGPGIPLSKREVIFDRGQRVDTLRPGQGVGLAVAREITEQYEGKIVAGESMLGGARMEVIFGRQHSAPKDE

Over roughly 140,000 sequences, “enrichment ratio after two sorts for PhoP signalling” has its median near 0; the highest 2% begin near 11. This is one part of a sample in which the highest values are shown more often than they occur.

Variants of B1 are the subject of this experiment. Put plainly: enrichment ratio after two sorts for PhoP signalling (ratio (wild type AVST 3.29)); higher = more functional. The note with it: with PhoP (E. coli).
As to QMSW, the enrichment ratio was at most 0.25. On to ACNY, for which the enrichment ratio was determined as 0.855. Consider ACGY, for which the enrichment ratio was at most 0.25. Then ACLY, with 15.2; and WFSN, with at most 0.25. In the case of ISKP, the enrichment ratio is at most 0.25. In the case of LFTC, the enrichment ratio is at most 0.25. AKVC: the enrichment ratio amounted to 15.3. In the case of AIVC, the enrichment ratio is 19.1. Then AKVG, with at most 0.25; and WIVC, with at most 0.25; and KKVC, with at most 0.25. As for AIVG, the enrichment ratio was 7.78. As for VMGF, the enrichment ratio is at most 0.25. Regarding FSQV, the enrichment ratio is at most 0.25. For the variant TSQV, the enrichment ratio came to 12.2. On to KSMG, for which the enrichment ratio is at most 0.25. The same measure for MMWG: at most 0.25; for TSMD: 10.7; for TSWG: 16.6.

In the case of KSMS, the enrichment ratio is at most 0.25.

Turning to TSMS, the enrichment ratio worked out at 26.4.

Consider KSQV, for which the enrichment ratio was at most 0.25.

Take TSMG: the enrichment ratio was 13. The same measure for LCWG: at most 0.25; for FSMS: 1.68; for EDGN: at most 0.25. Turning to WMLF, the enrichment ratio is at most 0.25. With DHGA, the enrichment ratio was at most 0.25.

In the case of GPST, the enrichment ratio is at most 0.25. In the case of FTYH, the enrichment ratio is at most 0.25.

Consider IRVV, for which the enrichment ratio is at most 0.25. In the case of DYPQ, the enrichment ratio is at most 0.25. As to EQAY, the enrichment ratio is at most 0.25. As to NSWL, the enrichment ratio was found to be 1.26. As to WSSA, the enrichment ratio is at most 0.25. With FRMR, the enrichment ratio was at most 0.25. Take FSMV: the enrichment ratio stood at 9.33. Take TSMV: the enrichment ratio is 19.3. On to KSMV, for which the enrichment ratio is at most 0.25. For the variant KSMI, the enrichment ratio is at most 0.25.

In the case of TSMI, the enrichment ratio is 23. The same measure for TSMW: at most 0.25. With RCKQ, the enrichment ratio is at most 0.25. As for VMWK, the enrichment ratio was at most 0.25. The same measure for AQIM: 2.44; for QRLC: at most 0.25; for MGDY: at most 0.25.

As to MGFS, the enrichment ratio was 2.82. For MGFA, the enrichment ratio was determined as 3.62. On to MLWC, for which the enrichment ratio was at most 0.25. MGNS: the enrichment ratio is at most 0.25.

In the case of MGLC, the enrichment ratio is 19.1.

With MGWC, the enrichment ratio came out at 32.1.

MGFC: the enrichment ratio was 14.4.

Turning to IHNL, the enrichment ratio was at most 0.25.

As for VPHV, the enrichment ratio was at most 0.25. Take QVMI: the enrichment ratio was at most 0.25. Consider QDPG, for which the enrichment ratio was at most 0.25.

Regarding LMRT, the enrichment ratio was at most 0.25. Take HNWM: the enrichment ratio was at most 0.25. The same measure for SIAN: 22.8; for SFAN: at most 0.25. Regarding TLAN, the enrichment ratio was determined as 12.5.

Take NSAN: the enrichment ratio is at most 0.25.

For the variant KYAN, the enrichment ratio is at most 0.25. Then SLAN, with 13.8. With VLAN, the enrichment ratio is at most 0.25. As to PLAN, the enrichment ratio is at most 0.25. As to SRAN, the enrichment ratio is at most 0.25. SSAN: the enrichment ratio came out at 12.6. For the variant KSAN, the enrichment ratio was at most 0.25.

Take SIWN: the enrichment ratio stood at 4.21. For AYNP, the enrichment ratio was at most 0.25. Turning to MNQS, the enrichment ratio is at most 0.25. The same measure for QHYQ: at most 0.25. With SAQN, the enrichment ratio was at most 0.25.

Take SAAN: the enrichment ratio amounted to 11.7. The same measure for KQAN: at most 0.25; for IPYG: at most 0.25. The same measure for MDSP: 1.12; for NDLM: at most 0.25. Then TTWY, with 14. For the variant MTWF, the enrichment ratio amounted to 11.8.

On to MTWI, for which the enrichment ratio is 10.2.

Regarding YTWY, the enrichment ratio is at most 0.25.

As for YTWF, the enrichment ratio is at most 0.25.

Consider MPWY, for which the enrichment ratio was at most 0.25. Consider MMWF, for which the enrichment ratio was at most 0.25. As for LTWY, the enrichment ratio is 2.54.

Take MTWY: the enrichment ratio worked out at 21.6. With REII, the enrichment ratio was at most 0.25. As for QNIY, the enrichment ratio was at most 0.25. For RKGF, the enrichment ratio is at most 0.25.

In the case of RLAG, the enrichment ratio was at most 0.25. LLSD: the enrichment ratio is at most 0.25. KHVD: the enrichment ratio was at most 0.25.

Turning to WVTG, the enrichment ratio was at most 0.25. In the case of WRYK, the enrichment ratio is at most 0.25. In the case of DWAR, the enrichment ratio was at most 0.25. For the variant DQSP, the enrichment ratio is at most 0.25. Then HHVS, with at most 0.25; and HLFA, with at most 0.25. As to WIAG, the enrichment ratio is at most 0.25.

In the case of TIAG, the enrichment ratio turned out to be 21.3. The same measure for AIAG: 12.5. As to TIFG, the enrichment ratio is at most 0.25. Turning to AKAG, the enrichment ratio was at most 0.25. Consider KKAG, for which the enrichment ratio was at most 0.25.

Take EQNT: the enrichment ratio was at most 0.25.

With MHNT, the enrichment ratio was at most 0.25.

In the case of ITTY, the enrichment ratio was at most 0.25. Regarding TTIV, the enrichment ratio came out at 0.549. FDHV: the enrichment ratio was at most 0.25. The same measure for STQV: 2.63; for FVHV: 12.9. In the case of NVHV, the enrichment ratio is at most 0.25. On to YTQV, for which the enrichment ratio was at most 0.25.

Take FSHV: the enrichment ratio is at most 0.25. Consider TTPV, for which the enrichment ratio was at most 0.25. Then TTHV, with 14.6.

On to TTQV, for which the enrichment ratio was 16.2.

Take TTMV: the enrichment ratio was determined as 28.9. On to YTHV, for which the enrichment ratio is at most 0.25.

For the variant SKAG, the enrichment ratio was at most 0.25. Consider TMDC, for which the enrichment ratio is at most 0.25. Then CSSV, with 0.253; and LKSK, with at most 0.25; and QYAS, with at most 0.25. Consider DYQS, for which the enrichment ratio is at most 0.25. Then HVFV, with at most 0.25. On to VSIQ, for which the enrichment ratio was at most 0.25.

Take RGHV: the enrichment ratio is at most 0.25. As for TGHV, the enrichment ratio came out at 16.1. GGHV: the enrichment ratio is at most 0.25. Then YHQM, with at most 0.25. Regarding DRRP, the enrichment ratio was at most 0.25.

ARSC: the enrichment ratio is at most 0.25. The same measure for AKSC: 23.2; for ADSC: at most 0.25. As for ANSK, the enrichment ratio was at most 0.25. The same measure for TKSC: 5.09; for ANSC: 11.9.

As to VIHS, the enrichment ratio was at most 0.25.

As to QISE, the enrichment ratio was at most 0.25. For the variant IIPR, the enrichment ratio was at most 0.25. The same measure for TIIG: at most 0.25; for MMWT: at most 0.25. Then QLWT, with at most 0.25; and LCWT, with at most 0.25; and MEWT, with 34.7. For the variant QIWT, the enrichment ratio came to 20.8. Then TPWT, with at most 0.25; and MPWT, with at most 0.25.

Turning to QQWT, the enrichment ratio is at most 0.25.

As for QEWT, the enrichment ratio amounted to 11.3. On to MKWT, for which the enrichment ratio was at most 0.25.

On to QRWT, for which the enrichment ratio was at most 0.25. With TSWT, the enrichment ratio worked out at 13.4.

These data come from a collection of fitness landscapes (doi:10.1126/science.1257360).
